MITF inh: blocks human microphthalmia-associated transcription factor; O75030; AlphaScreen MITF homodimerization, bead proximity signal; inhibition, % at 2.6 µM; 0.91% of 650,000 active; in the data active = inhibition above about 50%;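 note: 0% = vehicle wells with protein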
FBW7 activator: activators of human E3 ligase FBW7. Q969H0. AlphaScreen FBW7–phospho-cyclin E peptide binding, activator screen. normalized activity (activation), % at 26.1 µM. 0.13% of 650,000 active. AID 1259310; in the data active = normalized activity above about 1.9%;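 note: purified mutant Fbw7 with reduced substrate affinity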
GPR151 ag: human GPR151 activation; AID 1508602; 1% of 650,000 active; PathHunter beta-arrestin GPR151 cells, luminescence; Q8TDV0; activation, % at 11.2 µM; in the data active = activation above about 4.9%;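 note: 0% = median of compound wells and 100% = cells with positive control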
TEAD-YAP block: TEAD-YAP interaction inhibition; HEK-TIYL cells, TEAD-Gal4/YAP UAS-luciferase luminescence; inhibition, % at 9.12 µM; 1.4% of 640,000 active; AID 1259422; in the data active = inhibition above about 32%;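 note: 0% = median of test compound wells and 100% = reference inhibitor wells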
The depositor's hits bear a star. Only some compounds are listed: those with a hit (about 3.4% of all), similar ones and a draw of the others.

SMILES	MITF inh	FBW7 activator	GPR151 ag	TEAD-YAP block
CCN1/C(=C/c2ccc3cc(C)ccc3[n+]2CC)Sc2ccc(O)cc21	31	-1	1	87*
COc1cccc(CC2=NOC(C(=O)NCc3cnc4ccccc4c3)C2)c1 (centres undefined)	3	0	1	35*
COc1ccc(N2C(=S)NC3c4ccccc4OC2(C)C3C(=O)Nc2ccc(Cl)cc2)cc1 (centres undefined)	-2	0	1	2
Cc1ccc(Nc2nc(-c3c(C)nc4ncccn34)cs2)c(C)c1	12	0	-1	52*
O=[N+]([O-])c1cc(Br)c(Nc2ccccc2)c([N+](=O)[O-])c1	13	0	2	40*
O=C(NC(c1ccccc1)c1ccc2cccnc2c1O)c1ccccc1 (centres undefined)	24	-2	1	22
COc1ccc(CCNc2ncnc3[nH]ncc23)cc1	-2	0	2	25
CN(C)c1ccc(CN2CCN(c3ncccn3)CC2)cc1	34	0	-2	2
Cc1cc(/C=C2\NC(=S)NC2=O)c(C)n1-c1ccccc1	20	1	0	-17
Cc1ccccc1-n1[nH]c(C)c(/C=N/NC(=O)C(=O)N/N=C/c2c(C)[nH]n(-c3ccccc3C)c2=O)c1=O	52*	-1	0	3
Cc1c(C(=O)N(C)Cc2ccccc2)sc2ncnc(N3CCC(C)CC3)c12	3	0	2	-11
CCOC(=O)c1c(NC(=O)CSc2nnc(CNC(=O)c3cccs3)n2-c2cccc(Cl)c2)sc2c1CCCCC2	4	0	-2	3
O=[N+]([O-])c1cc([N+](=O)[O-])c2cccnc2c1Oc1ccccc1O	68*	-1	-1	-27
CC1(Cc2ccc(Cl)s2)C(=O)Nc2ccc(-c3cccnc3)cc21 (centres undefined)	13	0	3	33*
Cc1csc2ncc(C(=O)N(CCO)C(C)C)c(=O)n12	-2	0	0	1
CC1(O)CCOCC1NCCC(=O)O (centres undefined)	15	0	0	0
O=S(=O)(c1cccc(C(F)(F)F)c1)c1cnc(-c2ccncc2)nc1-c1ccncc1	3	0	1	-5
CC1=C/C(=N\S(=O)(=O)c2ccc(C)cc2)C=CC1=O	71*	0	1	2
O=C(CNC(=O)C12CC3CC(CC(C3)C1)C2)OCc1nc2ccc(Cl)cc2n1CCO	-10	0	1	-3
Ic1ccc(Nc2nc3nonc3nc2N2CCCCC2)cc1	12	0	1	4
c1ccc(OCCNc2ccnc(-c3csc4ccccc34)n2)cc1	19	1	1	-6
Cc1ccc(Nc2c3c(c(C#N)c4nc5ccccc5n24)CCC3)cc1C	19	2.2*	-1	2
COc1ccc2nc(SCC(=O)Nc3nc(-c4ccccc4)cs3)[nH]c2c1	-1	0	0	-33
Cc1ccc(C2=NN(C(=O)c3ccncc3)C(c3ccccc3F)C2)cc1 (centres undefined)	5	0	0	47*
CC(=O)Nc1ccc(Nc2ccnc(Nc3nccc4ccccc34)n2)cc1	25	0	0	48*
SMILES	MITF inh	FBW7 activator	GPR151 ag	TEAD-YAP block
CCN(CCN(C)C)c1ncnc2c1cnn2-c1ccc(Cl)cc1	5	0	-1	50*
CC(=O)Nc1ccc(S(=O)(=O)Nc2ccc(Oc3ccc(NS(=O)(=O)c4ccc(NC(C)=O)cc4)cc3)cc2)cc1	0	1	1	-7
CCOC(=O)c1c(NC(=O)/C=C\C(=O)O)sc2c1CCC(CC)C2 (centres undefined)	-8	0	-1	43*
Cc1ccc(S(=O)(=O)N2CCN(c3nnnn3-c3ccccc3)CC2)cc1Cl	-9	2.2*	1	-2
COc1ccccc1NC(=O)C1CC12CCN(Cc1cc3ccccc3[nH]c1=O)CC2 (centres undefined)	-9	0	3	3
CCOc1ccc(C2Oc3c(cccc3OC)C=C2[N+](=O)[O-])cc1OC (centres undefined)	12	1	-1	14
Cc1cc(C(=O)COC(=O)c2cccc(NS(C)(=O)=O)c2)c(C)n1CC1CCCO1 (centres undefined)	4	0	2	58*
COc1ccc(-c2nnc(SCC(=O)Nc3ccc(Cl)cc3C)o2)cc1	-22	0	0	21
CCOc1ccc(C(=O)Nc2nc3ccccc3s2)cc1	-3	0	-7	57*
COc1cc(/C=C2\N=C(c3ccc(C)cc3)OC2=O)ccc1OCc1ccccc1Cl	-1	0	-1	-6
N/C(=N\O)c1ccc(Oc2ccc(Oc3ccc(/C(N)=N/O)cc3)cc2)cc1	3	2	0	84*
CC1CCCCN1c1ncnc2c(-c3ccc([N+](=O)[O-])cc3)nsc12 (centres undefined)	-1	0	1	-10
COC(=O)c1ccc2c(=O)n(CC3CCCO3)c(SCC(=O)N3CCN(c4ccccc4OC)CC3)nc2c1 (centres undefined)	11	0	-1	-6
O=C(NCc1cccc(C(F)(F)F)c1)c1csc(Nc2ccc(C(F)(F)F)cc2)n1	-11	0	1	-6
C=CCn1c(SCC(=O)N2CCOCC2)nnc1-c1ccccc1O	4	1	-1	-5
CN1CCCN(Cc2ccccc2F)CC1	12	0	0	-1
O=C(Cc1ccccc1[N+](=O)[O-])Nc1ccc2c(c1)OCO2	-6	0	-1	-27
CCCOc1ccc(/C(O)=C2/C(=O)C(=O)N(CCCN3CCOCC3)C2c2ccc(Cl)cc2)cc1C (centres undefined)	3	0	-1	-11
N#Cc1cc2cccc3c2n(c1=O)CCC3	-2	0	0	2
Cc1nc(SCCOc2ccc(C(C)(C)C)cc2)c2ccccc2n1	-4	0	-1	-2
CCN(Cc1ccccc1)S(=O)(=O)c1cc(C(=O)Nc2ccc(Oc3ccccc3)cc2)ccc1F	2	0	1	66*
O=C(NCCc1nc(-c2ccc(Cl)cc2)n[nH]1)c1ccco1	-1	0	5	2
O=C(NCc1cccnc1)/C(=C/c1ccc(-c2ccc(Cl)cc2)o1)S(=O)(=O)c1ccccc1	12	0	-1	56*
CC(C)C(=O)N1CCN(c2ccc(NC(=O)COc3ccccc3[N+](=O)[O-])cc2)CC1	9	0	0	50*
COC(=O)c1c(NC(=O)/C=C\C(=O)O)sc(Cc2ccccc2)c1C	-5	0	0	32*
O=C(COc1ccc(Cl)cc1[N+](=O)[O-])Nc1ccccc1	-6	0	-1	34*
CC(C)(C)n1ncc2c(=O)n(CC(=O)OCc3ccccc3)cnc21	0	0	-1	82*
COc1ccc2ccccc2c1/C=C1/C(=O)NC(=O)N(Cc2ccco2)C1=O	76*	0	-1	4
N=C1/C(=C\c2ccc(SCc3ccco3)o2)C(=O)N=C2SC(N3CCOCC3)=NN12	62*	0	1	-1

Screens as filed in PubChem BioAssay.
